The list is not random: actives were taken first. Their share in the collection is about 32%.
CYP2C9 act: CYP2C9 (human) activation. P11712. recombinant CYP2C9, luciferin-H conversion, luminescence; hits give high values; factor 1 = untreated enzyme, 0 = blocked. activation factor at 5 µM. actives 1.4% (n = 96,000). AID 1024;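 active means activation factor of 2 or more for CYP2C9 at a 5 µM dose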
Target sequence (P11712 whole entry, looked up): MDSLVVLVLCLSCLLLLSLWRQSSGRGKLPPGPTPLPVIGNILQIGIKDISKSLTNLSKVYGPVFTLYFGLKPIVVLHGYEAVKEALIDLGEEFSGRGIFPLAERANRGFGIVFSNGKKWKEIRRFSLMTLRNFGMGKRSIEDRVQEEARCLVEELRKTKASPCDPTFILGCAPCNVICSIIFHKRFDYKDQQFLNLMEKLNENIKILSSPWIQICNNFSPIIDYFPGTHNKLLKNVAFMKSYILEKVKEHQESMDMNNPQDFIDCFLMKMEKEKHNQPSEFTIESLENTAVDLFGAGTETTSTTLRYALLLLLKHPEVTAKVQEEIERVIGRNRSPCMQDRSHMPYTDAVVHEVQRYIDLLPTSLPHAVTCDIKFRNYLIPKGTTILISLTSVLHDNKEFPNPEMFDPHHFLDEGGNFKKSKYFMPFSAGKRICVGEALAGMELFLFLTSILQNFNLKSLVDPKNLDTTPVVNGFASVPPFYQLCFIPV
PostGolgi yeast: growth inhibition of a yeast mutant, post-Golgi transport screen. post-Golgi transport phenotypic cell assay. inhibition, % at 10 µM. actives 0.9% (n = 98,000). AID 739;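 further: yeast cells grown in 1536-well plates; yeast grown about 18 h at 30C before absorbance read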
PostGolgi ctrl: growth of the yeast control strain, post-Golgi counter-screen. efflux-deficient yeast background strain, growth absorbance A615, 16 h. inhibition, % at 10 µM. actives 5% (n = 98,000). AID 738
CYP2C19 inhib: blocks human cytochrome P450 2C19; P33261; inhibition, % at 5 µM; actives 21% (n = 96,000); AID 778; CYP2C19 Supersomes, luciferin-H EGE luminescence, 30 min;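 active means CYP2C19 inhibition above a set limit at 5 µM in the primary screen, cut at about 50% in these data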
CYP2C19 act: activators of human cytochrome P450 2C19; 96,000 tested, under 10 active; AID 1025; activation factor at 5 µM; recombinant CYP2C19, luciferin-H EGE luminescence; hits give high values; 0 = fully inhibited enzyme, 1 = untreated enzyme;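 active means activation factor of at least 2 at 5 µM in the primary screen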
CYP2C9 inhib: human CYP2C9 inhibition. CYP2C9 Supersomes, luciferin-H conversion, luminescence. inhibition, % at 5 µM. actives 20% (n = 96,000). AID 777;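 active means blocking of liver enzyme CYP2C9 beyond about 50% at 5 µM, limit read from the data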
Large screens that a line does not name were inactive. Unless noted, no stated cut-off is given here; in the data, active means inhibition above about 30%; inactive means the rest.

COc1ccc(N(C(=O)c2ccco2)S(=O)(=O)c2ccccc2)cc1	CYP2C19 inhib 87, CYP2C9 inhib 92
CC(=O)c1sc(NC(=O)c2ccc(Cn3cc(Br)cn3)o2)nc1C	CYP2C9 inhib 78
Clc1ccc(OCc2nnc3n2N=C(c2ccc4c(c2)OCCO4)CS3)c(Cl)c1	CYP2C19 inhib 74, CYP2C9 inhib 97
O=C(CSc1nc2c(c(=O)n1-c1ccc(Cl)cc1)SCC2)Nc1ccc2c(c1)OCCO2	none
N#CC1=C(N)N(c2ccccc2)C(c2ccco2)C1(C#N)C#N (stereo unspecified)	CYP2C9 inhib 54
c1ccc2[nH]c(SCCN3CCOCC3)nc2c1	CYP2C19 inhib 59
c1csc(CN2CCOCC2)c1	CYP2C19 inhib 93.7, CYP2C9 inhib 100.3
Cc1ccc(C(=O)NC(=S)Nc2ccc(S(=O)(=O)N3CCN(C)CC3)cc2)cc1	none
CCOC(=O)N1CCC(NC(=O)CCC(=O)N2CC(C)Oc3ccc(Cl)cc32)CC1 (stereo unspecified)	none
COc1ccc(Cl)cc1NC(=S)N1CCN(C(=O)c2ccco2)CC1	CYP2C9 act 2
CC(CN1CCN(C)CC1)OC(=O)c1ccccc1Cl (stereo unspecified)	none
O=C(NCCCN1CCCC1=O)c1cc(NS(=O)(=O)c2ccc(F)cc2)cc(NS(=O)(=O)c2ccc(F)cc2)c1	none
CCCCS/C(=C(/C#N)C(N)=O)c1cc2c([nH]1)CCCC2	none
CCOC(=O)CSc1cccc2cccnc12	none (no result: CYP2C9 act, CYP2C19 inhib, CYP2C19 act, CYP2C9 inhib)
O=C(COc1ccccc1)N(Cc1cc2ccccc2[nH]c1=O)CC1CCCO1 (stereo unspecified)	none
CN(c1cccc(NC(=O)CN2C(=O)c3ccccc3S2(=O)=O)c1)S(C)(=O)=O	PostGolgi ctrl 33
Cc1cc(C)cc(-n2c(C)cc(C=C(C#N)C#N)c2C)c1	none
Cn1c2ccccc2c2ncn(CCC3=CCCCC3)c(=O)c21	PostGolgi ctrl 34, CYP2C19 inhib 71, CYP2C9 inhib 84
CCCN=C1N/C(=C\c2ccco2)C(=O)N1c1ccccc1	none
COCCCNC(=O)Cn1nc(-c2ccccc2OC)ccc1=O	none
Cc1ccc(N2CC(C(=O)NCc3ccccn3)CC2=O)cc1 (stereo unspecified)	none
O=C(CN1C(=O)c2ccccc2S1(=O)=O)NCc1ccccn1	none
Cn1cccc1C(=O)OCc1csc(-c2ccccc2)n1	none
CCCCS(=O)(=O)N1CN(S(=O)(=O)CCCC)C2NC(=O)NC21 (stereo unspecified)	none
CC1CCCN(c2nc3ccccc3nc2C(C#N)S(=O)(=O)c2cccs2)C1 (stereo unspecified)	CYP2C9 inhib 75
O=c1ccc2cc(S(=O)(=O)N3CCN(c4cc(Cl)ccc4Cl)CC3)ccc2o1	CYP2C19 inhib 74, CYP2C9 inhib 88
COc1ccc(-c2oc(NC(=O)CSc3nncn3C)c(C#N)c2-c2ccc(OC)cc2)cc1	CYP2C9 inhib 58
CC(=O)Oc1ccc(N(C(C)=O)S(=O)(=O)c2cccs2)cc1	none
O=C(COC(=O)c1ccncc1)NCc1ccccc1	CYP2C19 inhib 85, CYP2C9 inhib 65
COc1ccc(N(C)C2=NS(=O)(=O)c3ccccc32)cc1	CYP2C19 inhib 72
CCc1cc2c(SCC(=O)C(C#N)=C3N(C)c4ccccc4N3C)ncnc2s1	CYP2C9 inhib 62
Cc1ccc(CN2CCS(=O)(=O)CC2)cc1	CYP2C19 inhib 66
Cc1cc(C(=O)OCc2nnc(-c3ccccc3)o2)c(C)n1-c1ccccc1	CYP2C9 inhib 64
c1ccc(CSc2n[nH]c(-c3ccco3)n2)cc1	CYP2C19 inhib 61
CCOC(=O)C(C)Oc1cccc2c(=O)n(CC(=O)N3CCN(C(=O)OCC)CC3)ccc12 (stereo unspecified)	none
CCOc1ccc(N(CC)C(=O)COc2cc(=O)n(CC)c3ccccc23)cc1	CYP2C19 inhib 69.9, CYP2C9 inhib 94.4
COc1ccc(N2CCN(CCCn3c(=S)[nH]c4ncccc4c3=O)CC2)cc1	none
Cc1cc(C)nc(-n2nc(C)cc2NC(=O)c2ccc3c(c2)OCO3)n1	none (no result: PostGolgi yeast, PostGolgi ctrl)
CN1C2CCC1/C(=C\c1ccccc1)C(=O)/C2=C\c1ccccc1	CYP2C9 act 2.2
Cc1c(C(=O)O)sc2ncn(C)c(=O)c12	none
O=S(=O)(c1ccc(Cl)cc1)N1CCN(C2CCN(Cc3ccccc3)CC2)CC1	PostGolgi yeast 90
NC(=O)c1ccc[n+](CC(=O)OCCC23CC4CC(CC(C4)C2)C3)c1	none
Cc1c(Br)c([N+](=O)[O-])nn1CC(=O)NCc1cccs1	none
Cc1cccc2cc(CN(CCCO)C(=O)Nc3cccc(Cl)c3)c(=O)[nH]c12	CYP2C19 inhib 70.8, CYP2C9 inhib 81.0
Cc1cc(=O)oc2ccc(OCC(=O)N(Cc3ccc(F)cc3)Cc3ccco3)cc12	PostGolgi ctrl 44, CYP2C19 inhib 86, CYP2C9 inhib 89
Cc1ccc(N2C=Nc3ccc(C)c4nc(C)cc2c34)cc1	CYP2C19 inhib 68, CYP2C9 inhib 86
CCn1c(CSc2nc3ccccc3[nH]2)n[nH]c1=S	CYP2C19 inhib 55.9
Cc1nn(-c2ccccc2)c2c1C(O)n1c(nc3ccccc31)S2 (stereo unspecified)	CYP2C19 inhib 70.4, CYP2C9 inhib 57.6
COc1ccc(C2=CC(c3cc(OC)c(OC)c(OC)c3)NC(=S)N2)cc1 (stereo unspecified)	CYP2C19 inhib 74, CYP2C9 inhib 94
O=C(CCC(=O)c1cccs1)OCc1nnc(-c2ccccc2)o1	none
CC1=C(C#N)C(=O)OC(C)(C)C1	none
Cc1ccc(S(=O)(=O)NCc2cccnc2)s1	none
COCCSc1ccccc1C(=O)NCCCn1ccnc1	CYP2C19 inhib 68.1
CCNC(=O)COC(=O)c1cc(-c2ccc(OC)cc2)nc2ccccc12	CYP2C9 inhib 61
Cc1ccc(SCC(=O)NCCC2=CCCCC2)cc1	CYP2C19 inhib 60, CYP2C9 inhib 51
CN(CC(=O)Nc1cccc2ccccc12)c1ccc(S(=O)(=O)N2CCOCC2)cn1	none
N#Cc1cc2c(nc1SCc1cccnc1)CCC2	CYP2C19 inhib 87
CCCn1c(SCC(=O)N2CCc3ccccc3C2)nc2c1c(=O)n(C)c(=O)n2C	none
O=C(Cn1cccc1C(=O)c1ccccc1)NCc1ccccn1	none
COc1cc2[nH]c(=O)n(CCC(=O)N3CCN(c4cccc(C)c4C)CC3)c(=O)c2cc1OC	none
CCN1C(=O)C(CC(=O)N2CCN(C(c3ccccc3)c3ccccc3)CC2)N(CC)C1=O (stereo unspecified)	none
CCOC(=O)c1c(N)n[nH]c1-c1ccc(OC)cc1	none

High-throughput results: PubChem BioAssay, several laboratories
